Where “and” joins values, the source holds several entries; their conditions need not be identical. Equal values may be shown once. Inconclusive results are not listed. Calls of active or inactive are those of the source. Unless noted, the call rests on the fitted dose curve; in most records, active means well fitted inhibition curve with a large enough effect; inconclusive means small, poorly fitted or top-dose-only effect; inactive means flat fitted curve, though single readings scatter.
Assay: qHTS drug screen for cell cycle checkpoint inhibitors in PARPi-resistant BRCA-mutant ovarian cancer cell lines. (AID 1963452; calls by dose curve)
Settings: PEO1/OlaR viability, CellTiter-Glo luminescence, 96 h; stronger effect = lower value
Procedure, shortened: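 PEO1, PEO4 and PEO1/OlaR ovarian cancer cells, 600 per well, exposed 96 h at 37C to a dilution series. Viability read by CellTiter-Glo luminescence, normalized to DMSO and empty wells; activity summarized as Z-AUC.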

SMILES | Z-AUC
O=c1[nH]c2ccccc2n1CCCN1CCC(n2c(=O)[nH]c3cc(Cl)ccc32)CC1 | 1.58 (inactive)
CC(C)CC(N(C)C)C1(c2ccc(Cl)cc2)CCC1 (stereo not drawn) | 0.505 (inactive)
NN=C(N)N | 0.673 (inactive)
C=C(C)[C@H]1Cc2c(ccc3c2O[C@@H]2COc4cc(OC)c(OC)cc4[C@@H]2C3=O)O1 | -1.61 (inactive)

Same assay, conditions: PEO1/OlaR viability, CellTiter-Glo luminescence, 96 h; measured here: PEO1 parental Z-AUC; stronger effect = lower value

SMILES | Z-AUC
O=c1[nH]c2ccccc2n1CCCN1CCC(n2c(=O)[nH]c3cc(Cl)ccc32)CC1 | 0.892
CC(C)CC(N(C)C)C1(c2ccc(Cl)cc2)CCC1 (stereo not drawn) | 0.684
NN=C(N)N | 0.529
C=C(C)[C@H]1Cc2c(ccc3c2O[C@@H]2COc4cc(OC)c(OC)cc4[C@@H]2C3=O)O1 | -2.63

Same assay, conditions: PEO1/OlaR viability, CellTiter-Glo luminescence, 96 h; measured here: PEO4 Z-AUC; stronger effect = lower value

SMILES | Z-AUC
O=c1[nH]c2ccccc2n1CCCN1CCC(n2c(=O)[nH]c3cc(Cl)ccc32)CC1 | 0.827
CC(C)CC(N(C)C)C1(c2ccc(Cl)cc2)CCC1 (stereo not drawn) | 0.647
NN=C(N)N | 0.584
C=C(C)[C@H]1Cc2c(ccc3c2O[C@@H]2COc4cc(OC)c(OC)cc4[C@@H]2C3=O)O1 | -1.87

Assay: qHTS profiling for inhibitors of Plasmodium falciparum proliferation (AID 504749);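 further: 0% = DMSO vehicle and full inhibition = artemisinin control; nearly all actives have a fitted effect of over 60% in size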
Settings: P. falciparum in erythrocytes, SYBR Green DNA, 72 h; at 28.7 µM (top of the series); parasite line A
Procedure, shortened: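 Each compound contacts P. falciparum-infected red blood cells for 72 h at 37 C; lysis buffer (Tris, EDTA, saponin, Triton X, SYBR Green I) is added and fluorescence measured next morning; values normalized to controls.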

SMILES | activity, negative = inhibition
CC1NCCOC1c1ccccc1 (stereo not drawn) | 8.85% (inactive)
CCCC(C)(COC(N)=O)COC(=O)NC(C)C (stereo not drawn) | 8.09% (inactive)
N#CC(C#N)=Cc1ccc(O)c(O)c1 | -14.1% (inactive)
Nc1ccncc1 | 15.2% (inactive)
CC(=O)[C@H]1CC[C@H]2[C@@H]3CC[C@H]4C[C@H](O)CC[C@]4(C)[C@H]3C(=O)C[C@]12C | 10.2% (inactive)
CCC(C(N)=O)N1CCCC1=O (stereo not drawn) | 2.96% (inactive)
CN(C)CCc1ccc(O)cc1 | -8.4% (inactive)
NCC(CC(=O)O)c1ccc(Cl)cc1 (stereo not drawn) | 6.71% (inactive)
C=C1CC[C@@]2(O)[C@H]3Cc4ccc(O)c5c4[C@@]2(CCN3CC2CC2)[C@H]1O5 | 9.27% (inactive)
NP(N)(=O)NC(=O)c1ccc(F)cc1 | -1.33% (inactive)
CC[N+]1(C)CCCC(OC(=O)C(O)(c2ccccc2)c2ccccc2)C1 (stereo not drawn) | -4.88% (inactive)
CC(=O)Nc1cc([As](=O)(O)O)ccc1O | -21% (inactive)
CC(C)CC(N(C)C)C1(c2ccc(Cl)cc2)CCC1 (stereo not drawn) | 6.97% (inactive)
CC(CCc1ccccc1)NC(C)C(O)c1ccc(O)cc1 (stereo not drawn) | 8.41% (inactive)
CCC(COC(=O)c1cc(OC)c(OC)c(OC)c1)(c1ccccc1)N(C)C (stereo not drawn) | -11.1% (inactive)
NN=C(N)N | -1.43% (inactive)
CC(=O)[C@H]1CC[C@H]2[C@@H]3CC[C@H]4C[C@](C)(O)CC[C@]4(C)[C@H]3CC[C@]12C | 3.34% (inactive)
C=C(C)[C@H]1Cc2c(ccc3c2O[C@@H]2COc4cc(OC)c(OC)cc4[C@@H]2C3=O)O1 | -0.828% (inactive)
CC[N+](CC)(CC)CC | 15.6% (inactive)
CC1OC(C)OC(C)O1 (stereo not drawn) | 8.9% (inactive) and 17.9% (inactive)
Oc1cccc2cccnc12 | 4.36% (inactive)
Cc1ccc(-c2nc3ccc(C)cn3c2CC(=O)N(C)C)cc1 | -4.35% (inactive)
CCOP(=S)(OCC)Oc1cc(C)nc(C(C)C)n1 | 5.69% (inactive)
O=C(O)c1ccc2[nH]cc(CCCCN3CC=C(c4ccccc4)CC3)c2c1 | 5.66% (inactive)
NCC(O)c1ccc(O)cc1 (stereo not drawn) | 10.2% (inactive)
CN1C(=S)CN=C(c2ccccc2)c2cc(Cl)ccc21 | -4.94% (inactive)
